{"source": "PubChem BioAssay (EPA / NIEHS)", "note": "Results filed as inconclusive are left out. Activity calls are given as the source filed them. The calls were made as follows: active = hit-call score of the fitted dose curve at least 0.9, where 1 is the maximum; inconclusive = response in the unintended direction; inactive = score below 0.9.", "data": [{"target": "human Retinoic Acid Receptor beta (RARb), RARB (gene 5915) (UniProt P10826)", "sequence (P10826 whole entry, looked up, the tested form may be a part)": "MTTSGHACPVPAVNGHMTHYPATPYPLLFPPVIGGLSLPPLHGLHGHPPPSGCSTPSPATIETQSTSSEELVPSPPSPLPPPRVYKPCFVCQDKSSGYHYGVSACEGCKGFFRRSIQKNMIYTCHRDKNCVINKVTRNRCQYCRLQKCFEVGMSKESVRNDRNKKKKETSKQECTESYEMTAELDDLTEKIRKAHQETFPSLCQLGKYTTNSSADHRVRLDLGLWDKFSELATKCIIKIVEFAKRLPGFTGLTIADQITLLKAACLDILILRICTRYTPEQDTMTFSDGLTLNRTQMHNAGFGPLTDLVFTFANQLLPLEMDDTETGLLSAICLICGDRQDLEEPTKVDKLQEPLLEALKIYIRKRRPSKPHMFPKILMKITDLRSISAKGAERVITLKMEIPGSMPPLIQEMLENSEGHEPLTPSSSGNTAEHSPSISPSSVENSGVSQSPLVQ", "assay": "ATG_RARb_TRANS: Attagene TRANS-FACTORIAL HepG2 Assay for human Retinoic Acid Receptor beta (AID 2283004)", "method_in_brief": "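Induction of reporter mRNA from a chimeric RARb-Gal4 construct was measured by RT-PCR, FAM labelling, HpaI digestion and capillary electrophoresis. Measurements followed 24 h compound treatment of transiently transfected human HepG2 liver cells, with DMSO as baseline.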", "values": [{"molecule": "OCCOCCO", "outcome": "inactive"}, {"molecule": "c1ccc2c(c1)-c1cccc3cccc-2c13", "outcome": "inactive"}, {"molecule": "Nc1ccc(Cl)cc1N", "outcome": "inactive"}, {"molecule": "CCOC(=O)[C@]1(c2ccccc2)Oc2ccccc2[C@@H]1N", "outcome": "inactive"}, {"molecule": "CCCCCCCCOC(=O)c1ccc(C(=O)OCCCCCCCC)c(C(=O)OCCCCCCCC)c1", "outcome": "inactive"}, {"molecule": "Nc1ccc(Cc2ccc(N)cc2)cc1", "outcome": "inactive"}, {"molecule": "Cc1cccc(N)c1N", "outcome": "inactive"}, {"molecule": "O=P(OCCCl)(OCCCl)OCCCl", "outcome": "inactive"}]}]}
